A short description of experiment [1]: NCI Yeast Anticancer Drug Screen. Data for the rad50 strain (AID 155).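 Further: 0% = growth of vehicle-only cultures of the same strain.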 To be noted: S. cerevisiae rad50 strain growth inhibition; at 50.0 µM; hits give high values. The procedure, abridged: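 Genetically altered yeast (DNA repair pathway); compound treatment; growth inhibition vs vehicle ctrl.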
A short description of experiment [2]: NCI Yeast Anticancer Drug Screen. Data for the mec2-1 strain (AID 157). The settings on record: S. cerevisiae mec2-1 strain, at 50.0 µM, hits give high values. The procedure, abridged:
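Yeast mec2-1 mutant treated with compound. Readout: growth inhibition vs vehicle controls.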

Experiment [3] is described as follows: NCI Yeast Anticancer Drug Screen. Data for the sgs1 mgt1 strain (AID 161).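 Further: 0% = growth of cultures given vehicle only.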 The settings on record: S. cerevisiae sgs1 mgt1 strain, at 50.0 µM, hits give high values. The procedure, abridged:
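Read-out: growth inhibition vs vehicle controls. Cells: mutant yeast strain deficient in DNA damage repair.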

Experiment [4] is described as follows: NCI Yeast Anticancer Drug Screen. Data for the cln2 rad14 strain (AID 165).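 Further: 0% = growth equal to vehicle treated cultures.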 To be noted: S. cerevisiae cln2 rad14 strain, at 50.0 µM, hits give high values. Put shortly: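 cln2 rad14 yeast strain; compound exposure; growth inhibition read vs vehicle controls.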
A short description of experiment [5]: NCI Yeast Anticancer Drug Screen. Data for the bub3 strain (AID 167). To be noted: S. cerevisiae bub3 mutant strain, at 50.0 µM, hits give high values. The procedure, abridged:
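Yeast carrying a defined mutation is treated with each compound, and growth is compared with that of vehicle-exposed cells to give inhibition.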

Experiment [6] in a line: NCI Yeast Anticancer Drug Screen. Data for the mlh1 rad18 strain (AID 175). The settings on record: S. cerevisiae mlh1 rad18 strain growth inhibition; at 50.0 µM; hits give high values. The procedure, abridged: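 Yeast w/ defined DNA-repair lesions; compound exposure; growth vs vehicle controls → % inhibition.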

This is part of a sample that, as a whole, favours compounds with a hit. Of some 79,000 tested, about 15% had one in any assay. A number with no mark means an inactive call. Calls of active or inactive are those of the source. No stated cut-off is given here; in the data, active means growth inhibition above about 70%; inactive means the rest.

For the compound `C/C(CC(=O)Nc1ccc(C)c(C)c1)=N\N(c1ccccc1)c1ccccc1`, the growth inhibition in experiment [1] is -16.6%; in experiment [2], -13.8%; in experiment [3], -27%; in experiment [4], -3.4%; in experiment [5], -17.6%; in experiment [6] it was -20.5%.
As for `CCC(=O)N1C(=O)OCC1C(C)C` (stereo not given), the growth inhibition is -2.8% in experiment [1]; -21.4% in experiment [2]; -22.3% in experiment [3]; 13.1% in experiment [4]; -9.35% in experiment [5]; 14.8% in experiment [6].
As for `CCOC(OCC)N(C)C`, the growth inhibition is -14.9% in experiment [1]; -5.25% in experiment [2]; -3.05% in experiment [3]; -4.8% in experiment [4]; -5.5% in experiment [5]; -26.8% in experiment [6].
As for `C[N+]1(CSC(=O)c2ccccc2)CCCCC1`, the growth inhibition in experiment [1] is 1.95%; in experiment [2], 11.5%; in experiment [3], 12.3%; in experiment [4] it was 1.6%; in experiment [5], -9.75%; in experiment [6], 24.9%.
Regarding `O=S(=O)(c1ccccc1)c1ccc(O)cc1`, the growth inhibition was -20.8% in experiment [1]; -23.8% in experiment [2]; -16.9% in experiment [3]; -29.8% in experiment [4]; -8.35% in experiment [5]; -15.7% in experiment [6].
Consider `Nc1nc(-c2ccncc2)cc(-c2cc(-c3ccncc3)nc(N)n2)n1`, for which the growth inhibition in experiment [1] is -7.7%; in experiment [2] it was -0.25%; in experiment [3], -8.65%; in experiment [4], -21.9%; in experiment [5], -12.3%; in experiment [6] it was 10.3%.
As for `O=C(c1ccc(CSc2ccc(Cl)cc2)o1)N1CCOCC1`, the growth inhibition in experiment [1] was 23.9%; in experiment [2] it was 12%; in experiment [3] it was 45.5%; in experiment [4], 24.2%; in experiment [5], 32.6%; in experiment [6] it was 26.6%.
For `NC(=O)c1ncn(C2CCC(CP(=O)(O)O)C2)c1N` (stereo not given), the growth inhibition is -7.45% in experiment [1]; -14.1% in experiment [2]; -9.55% in experiment [3]; -28.4% in experiment [4]; -7% in experiment [5]; 5.8% in experiment [6].
Consider `C#CCNC(=O)ON1C(=O)CCC1=O`, for which the growth inhibition in experiment [1] is -5.25%; in experiment [2], -8.4%; in experiment [3] it was -25.7%; in experiment [4], -12.4%; in experiment [5] it was -16.9%; in experiment [6], -28.9%.
As to `O=c1[nH]c(=S)[nH]c2c1CN(CCCN1CCOCC1)CN2`, the growth inhibition was 10.3% in experiment [1]; -8.7% in experiment [2]; -15.8% in experiment [3]; 3.2% in experiment [4]; -25.1% in experiment [5]; 5.45% in experiment [6].
Consider `CCc1ccc(NC(=S)NC(=O)C(C)Oc2ccccc2)cc1` (stereo not given), for which the growth inhibition in experiment [1] was 39.5%; in experiment [2], 21.6%; in experiment [3], 54.7%; in experiment [4], 15.1%; in experiment [5], 78.8% (active); in experiment [6] it was 8.9%.
As for `CCOC(=O)c1cc(-c2ccc(OC)c(OC)c2)c[nH]1`, the growth inhibition was 14.6% in experiment [1]; -2.3% in experiment [2]; 40.2% in experiment [3]; 12.6% in experiment [4]; 23.1% in experiment [5]; 28% in experiment [6].
As for `CN(C)C1C(=O)C(C(=O)NCN2CCCC2)=C(O)C2(O)C(=O)C3=C(O)c4c(O)cccc4C(C)(O)C3CC12` (stereo not given), the growth inhibition in experiment [1] is 2.75%; in experiment [2] it was -4.7%; in experiment [3], -10.2%; in experiment [4] it was -27.9%; in experiment [5], -26.9%; in experiment [6], 21.4%.
As for `[N-]=[N+]=Nc1ncnc2c1sc(=S)n2-c1ccccc1`, the growth inhibition in experiment [1] is -6.65%; in experiment [2], 21.1%; in experiment [3], -24.1%; in experiment [4], 3.6%; in experiment [5], 15.8%; in experiment [6] it was -2.4%.
For `COC(=O)c1cc(O)c(C(=O)OC)s1`, the growth inhibition in experiment [1] was 3.05%; in experiment [2], -9.75%; in experiment [3], -0.55%; in experiment [4], -27.9%; in experiment [5] it was 14.8%; in experiment [6], 11.2%.
`Cc1c(CCO)sc[n+]1CC(=O)c1ccccc1`: the growth inhibition in experiment [1] is -14.5%; in experiment [2], -19%; in experiment [3] it was -3.7%; in experiment [4], 1.55%; in experiment [5], 2.3%; in experiment [6], 1%.
Turning to `C1CC2(C34CCC(CC3)C4)CCC1C2`, the growth inhibition in experiment [1] is -5.15%; in experiment [2], 1.45%; in experiment [3], 14.2%; in experiment [4], 7.55%; in experiment [5], 7.1%; in experiment [6], -2.6%.
Take `[Cl][Pt+2][Cl].[NH-]C(CO)C([NH-])CO` (stereo not given): the growth inhibition in experiment [1] was 32.4%; in experiment [2] it was -47.9%; in experiment [3], -10.3%; in experiment [4] it was -15.8%; in experiment [5], -27.9%; in experiment [6] it was -61.5%.
For `N#CCC(=O)c1ccccc1C(=O)O`, the growth inhibition in experiment [1] was -4.45%; in experiment [2], -38.8%; in experiment [3], 4.7%; in experiment [4], 4.65%; in experiment [5] it was -6.2%; in experiment [6] it was 17.6%.
Take `Nc1[nH]c(=O)ncc1[N+](=O)[O-]`: the growth inhibition is 2.5% in experiment [1]; -4.1% in experiment [2]; 5.9% in experiment [3]; -25.4% in experiment [4]; -16.2% in experiment [5]; -0.65% in experiment [6].

The values are drawn from PubChem BioAssay (NCI).
